RAD52 anneal inh: inhibitors of human RAD52 DNA annealing. P43351. AID 651710. inhibition, % at 18.7 µM. hit rate 0.46% among 360,000. recombinant RAD52 DNA annealing, FRET fluorescence;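 active = every replicate showing at least 50% inhibition; inconclusive = mean inhibition at least 50% but not in every replicate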
F508del corr: CFTR F508del correction in bronchial cells. CFBE cells, YFP halide quenching; stimulated with forskolin plus potentiator P3; % fluorescence drop versus neutral controls. activity (quench increase), % at 7.58 µM. hit rate 0.36% among 350,000. AID 720511;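 active = mean added fluorescence quench of at least 8% versus neutral control, with both replicates also reaching 8%; inconclusive = only one of the mean or replicate conditions met; inactive = mean below 8% and not both replicates reaching 8%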;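 note: cells transiently co-express mutant CFTR-F508del with the halide-sensitive YFP; corrector assay measuring rescue of mutant channel to the surface after 24 h compound exposure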
RAD54 inh: RAD54 (human) branch migration inhibition. AID 602329. inhibition, % at 10.4 µM. RAD54 Holliday junction branch migration, FAM/BHQ fluorescence. Q92698. hit rate 0.14% among 360,000;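 active = mean normalized replicate activity at least 40 and at least half of replicates scoring 40 or more; inconclusive = only one of the two criteria met; inactive = mean below 40 and under half of replicates reaching 40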;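 note: 0% = median of neutral control wells and 100% = median of positive control wells; inhibitors cause a drop in the FAM fluorescence signal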
Target sequence (Q92698 whole entry, looked up): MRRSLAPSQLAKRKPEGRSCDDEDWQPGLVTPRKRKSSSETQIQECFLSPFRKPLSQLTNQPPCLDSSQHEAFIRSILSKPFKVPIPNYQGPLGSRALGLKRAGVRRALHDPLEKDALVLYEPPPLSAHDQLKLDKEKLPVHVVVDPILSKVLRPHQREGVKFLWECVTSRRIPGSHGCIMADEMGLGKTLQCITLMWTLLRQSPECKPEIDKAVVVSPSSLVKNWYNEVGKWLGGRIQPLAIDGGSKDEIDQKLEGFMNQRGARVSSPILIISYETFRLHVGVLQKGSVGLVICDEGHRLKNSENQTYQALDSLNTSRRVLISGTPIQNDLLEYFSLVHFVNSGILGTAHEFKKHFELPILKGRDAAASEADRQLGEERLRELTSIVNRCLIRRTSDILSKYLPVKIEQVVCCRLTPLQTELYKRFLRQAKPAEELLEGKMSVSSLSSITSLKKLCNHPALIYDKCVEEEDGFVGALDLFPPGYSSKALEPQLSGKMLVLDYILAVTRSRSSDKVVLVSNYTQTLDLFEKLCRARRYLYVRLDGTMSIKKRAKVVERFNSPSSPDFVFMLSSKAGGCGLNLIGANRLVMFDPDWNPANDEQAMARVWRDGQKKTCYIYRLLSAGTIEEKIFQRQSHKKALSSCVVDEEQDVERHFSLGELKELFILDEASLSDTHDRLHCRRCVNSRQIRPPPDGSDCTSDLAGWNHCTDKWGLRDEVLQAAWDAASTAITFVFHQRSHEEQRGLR
dFosB activator: enhances mouse delta FosB homodimer DNA binding | purified delta FosB, TAMRA-CDK5 oligo fluorescence polarization; percent of positive-control signal above neutral wells | activation, % at 25 µM | hit rate 0.99% among 340,000 | AID 493131;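 active = mean activation above about 17%, with every replicate also reaching it, limit read from the data, passing the limit was not always enough; inconclusive = only one of the two conditions met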
PvdQ inh: P. aeruginosa PvdQ acylase inhibition | hit rate 0.063% among 340,000 | purified PvdQ acylase, fluorescence plate reader | AID 488965 | inhibition, % at 10 µM; in the data active = inhibition above about 30%, passing the limit was not always enough; inconclusive = no clear call, values can overlap the other calls;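 note: 0% = vehicle neutral wells and 100% = reference inhibitor wells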
N-glyco inh: N-linked glycosylation inhibition. D54 ERlucT glycosylation luciferase reporter, 24 h; percent of 100 nM tunicamycin response. reporter increase, % at 12.5 µM. hit rate 0.23% among 360,000. AID 588692;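 active = mean luciferase reporter signal, scaled so untreated is 0 and the glycosylation-blocking control 100, at or above a set limit in every replicate; inconclusive = mean reaches the limit but not every replicate does; inactive = mean below the limit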;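 note: luciferase carries N-glycosylation sites so blocking glycosylation raises the light; 0% = median of neutral control wells and 100% = median of 100 nM tunicamycin wells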
An asterisk follows results filed as active; ? = inconclusive; . = no result shown; ! = not confirmed by another sample. A selection: hits, their analogues and other compounds. The true share with any hit is near 1.5%.

SMILES	RAD52 anneal inh	F508del corr	RAD54 inh	dFosB activator	PvdQ inh	N-glyco inh
COc1ccc(C(C#N)c2ccc(Cl)nn2)cc1 (stereo unspecified)	-1.0	-1.4	.	-5.6	46.1*	-0.3
O=C(COC(=O)c1cc(NS(=O)(=O)c2cccs2)ccc1O)Nc1cc(Cl)ccc1Cl	-9.1	-2.0	.	50.8*	-9.6	-0.3
O=C(N=c1ccn(-c2nc3ccccc3nc2NS(=O)(=O)c2ccccc2)cc1)c1ccccc1Cl	-284.0	-0.6	-9.7	-8.3	-0.9	1.2
CO[C@@H]1CC[C@@H]2CCN(C)C(=O)C[C@H](c3ccccc3)CN(C)C(=O)c3cccc(C#N)c3OC[C@@H]1O2	-2.9	.	-6.3	.	.	.
COc1ccc(CCNC(=O)CNC(=O)c2nn(-c3ccc(OC)c(OC)c3)c(=O)c3ccccc23)cc1OC	4.0	-0.6	4.9	-0.8	-5.5	0.9
CCCOc1cc(N(CC)CC)ccc1/C=C(/C#N)c1nc2ccc(C)cc2[nH]1	-313.8	33.7*	-17.0	-22.4	-0.1	-7.5
Cc1c(CN2CCC(CO)(CCOc3ccccc3)CC2)[nH]c2c(Cl)cccc12	-12.5	-1.4	.	21.3*	-3.3	-2.2
COc1ccc(NC(=O)Nc2ccc3c(c2)C(=O)N([C@H](C)CO)C[C@@H](C)[C@H](CN(C)Cc2ccc(Oc4ccccc4)cc2)O3)cc1	-8.1	-6.1	-0.9	.	.	.
COc1ccc(S(=O)(=O)Nc2ccc3c(c2)C(=O)N([C@@H](C)CO)C[C@H](C)[C@H](CN(C)Cc2ccc(Cl)c(Cl)c2)OCCCC[C@@H](C)O3)cc1	.	8.0*	1.4	.	.	.
CC1(C)CC2(C)OC2C2(C1)N=NC(=Nc1ccccc1)O2 (stereo unspecified)	.	.	.	.	.	45.2*
COc1ccc(S(=O)(=O)NCCN2CCOCC2)c(C)c1C	11.2	1.2	0.6	-0.9	-12.3	0.2
Nc1nc(Nc2cccc(F)c2)nc(NCc2ccco2)c1[N+](=O)[O-]	-18.9	0.0	28.9	22.8*	-6.3	-1.3
CCOc1cc(N(CC)CC)ccc1/C=C(/C#N)c1nc2ccccc2[nH]1	.	.	-22.7	-12.3	9.2	-2.5
NNC(=O)c1nc(-c2ccccc2)cc(-c2ccccc2)n1	-16.7	2.7	-9.8	-25.1	4.4	46.7*
COc1cccc(CNC(=O)COC(=O)c2ccc(-c3ccc(O)cc3)cc2)c1	-11.8	-2.2	0.8	.	.	27.6*
Cc1ccc(S(=O)(=O)Nc2ccc3c(c2)C(=O)N([C@H](C)CO)C[C@H](C)[C@H](CN(C)CC2CCCCC2)OCCCC[C@@H](C)O3)cc1	55.0*	1.5	-4.7	.	.	.
C[C@@H]1CCCCO[C@H](CN(C)C(=O)Cc2ccccc2)[C@@H](C)CN([C@@H](C)CO)C(=O)c2cc(NC(=O)Nc3ccc4c(c3)OCO4)ccc2O1	7.5	-2.2	-4.1	.	.	.
Cc1ccc(-c2ccc3c(c2)O[C@@H](CN(C)Cc2ccccn2)[C@H](C)CN([C@H](C)CO)S3(=O)=O)cc1	12.3	16.1*	0.8	.	.	.
CN1/C(=C/C(=O)c2cccs2)Sc2ccccc21	.	.	56.1*	-1.7	-6.5	-7.9
O=C(C[C@@H]1C[C@@H]2c3cc(NC(=O)Nc4ccc(C(F)(F)F)cc4)ccc3O[C@@H]2[C@@H](CO)O1)NC1CCCCC1	-3.3	0.5	1.5	.	.	.
Cc1ccc2sc(N(CCCN(C)C)C(=O)c3ccc(S(=O)(=O)N4CCc5ccccc5C4)cc3)nc2c1C	18.3	-2.6	3.1	38.1*	3.2	-7.6
O=C(CSc1nnc(NC(=O)c2ccco2)s1)Nc1ccc2c(c1)OCCO2	-8.9	0.4	2.1	65.7*	-9.8	0.6
CCC1=C(CC2NCCc3ccccc32)CC2c3cc(OC)c(OC)cc3CCN2C1 (stereo unspecified)	-84.1	10.1*	.	3.2	18.4	-19.4
O=c1oc(-c2ccc(F)cc2)nc2ccsc12	.	.	-0.5	5.4	70.2*	3.4
CCCCn1c(SCC(=O)Nc2cc(C)on2)nc2cc(S(N)(=O)=O)ccc21	-29.4	-1.2	-3.9	-7.9	2.9	-0.4
SMILES	RAD52 anneal inh	F508del corr	RAD54 inh	dFosB activator	PvdQ inh	N-glyco inh
CC(C)NC(=O)Nc1ccc2c(c1)C(=O)N(C)[C@@H]1CC[C@H](CC(=O)Nc3ccccc3)O[C@@H]1CO2	12.2	-2.3	-7.9	.	.	.
COc1cccc2sc(N(CCN(C)C)C(=O)/C=C/c3cccs3)nc12	2.1	5.7	.	-6.0	-10.5	-1.0
COC(=O)c1ccc(NC(=O)c2ccc(NC(=O)c3ccco3)cc2)cc1	0.4	0.9	2.7	122.1*	-17.8	-9.3
C[C@@H]1CN([C@H](C)CO)C(=O)c2cc(NC(=O)c3ccccc3)ccc2O[C@@H](C)CCCCO[C@@H]1CN(C)C(=O)CCC(F)(F)F	18.6	-1.5	1.3	.	.	.
CCCCn1c(SCc2c(C)noc2C)nc2cc(S(N)(=O)=O)ccc21	.	.	-5.7	1.5	5.6	39.7*
Cc1ccc(CCNC(=O)CCS(=O)(=O)c2ccc(Br)cc2)cc1	-0.3	-5.6	.	-5.1	30.5*	-0.1
COc1cccc(/C=N/NC(=O)C(=O)Nc2ccccc2OC(F)(F)C(F)F)c1O	-1.7	15.0*	.	1.6	-1.5	-7.2
CN1C(=O)c2cc(NC(=O)C3CCCC3)ccc2OC[C@@H]2O[C@@H](CC(=O)NCCc3ccncc3)CC[C@H]21	-1.3	0.6	.	.	.	.
COc1ccc(CNC(=O)C[C@H]2C=C[C@@H](NC(=O)c3ccc4c(c3)OCO4)[C@@H](CO)O2)cc1	6.1	-0.3	.	.	.	.
COCC(=O)Nc1ccc2c(c1)C(=O)N(C)[C@H]1CC[C@H](CC(=O)NCC3CC3)O[C@H]1CO2	-1.4	3.0	-14.4	.	.	.
COc1ccc(NCC(=O)n2c(C)c(C)c3ccccc32)cc1	-21.9	9.4*	-2.0	-5.7	-9.8	25.0
CO[C@@H]1CC[C@@H]2CCN(C)C(=O)[C@@H](C)[C@H](OC)CN(C)C(=O)c3cc(C#N)ccc3OC[C@@H]1O2	2.7	1.7	-5.8	.	.	.
Cc1noc(C)c1NC(=O)N(C)C[C@H]1Oc2ccc(NS(C)(=O)=O)cc2C(=O)N([C@@H](C)CO)C[C@@H]1C	0.8	-3.1	2.1	.	.	.
O=C(NCC(F)(F)F)c1ccc(S(=O)(=O)Nc2ccccc2N2CCCC2)cc1	-39.2	-0.8	-2.2	53.1*	-8.0	-0.9
COc1ccccc1N1CCN(C(=O)c2ccc(-c3ccc(Cl)cc3)o2)CC1	-25.4	9.4*	-0.1	-6.1	-0.4	9.7
Cc1noc(C)c1S(=O)(=O)Nc1ccc2c(c1)C(=O)N([C@@H](C)CO)C[C@H](C)[C@@H](CN(C)S(C)(=O)=O)O2	-8.8	-0.8	0.7	.	.	.
O=C(c1ccc(F)cc1)N1C[C@@H]2N[C@H](C1)C2c1ccc(-c2cncnc2)cc1 (stereo partly specified)	15.3	0.7	.	.	.	.
O=C(NC[C@H]1N[C@H](CO)[C@@H]1c1ccc(C2=CCCC2)cc1)C1CC1	.	0.4	.	.	.	.
